From the supplement of paper PMC9334596
The full ranking holds about 5,300 compounds; the median of “PER2::LUC luminescence relative to vehicle control” is about 0.96, and the highest 2% start at about 1.3. Many of the other results were omitted from the sample, so the highest values are more common in it than they were.

Tested on: mPer2Luc MEF
Test: PER2::LUC luminescence relative to vehicle control (fold of vehicle); higher = higher PER2::LUC reporter signal
Conditions: 10 µM
Method in brief: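 The reported values are PER2::LUC luminescence as fold of vehicle control in mouse embryonic fibroblasts carrying the mPer2Luc reporter. Cells were seeded at ~3000 per well in 384-well plates in DMEM with 10% FBS at 37 °C and 5% CO2, and compounds were added at 10 μM 48 h later. ONE-Glo luminescence was read 24 h and 30 h after treatment.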

## CC1=C[C@]23C(=O)[C@@H](C=C(CO)[C@@H](O)[C@]2(O)[C@H]1O)[C@H]1[C@@H](C[C@H]3C)C1(C)C
Time after treatment 24 h
  PER2::LUC luminescence: 0.981
Time after treatment 30 h
  PER2::LUC luminescence: 0.957

## NNC(N)=O
Time after treatment 24 h
  PER2::LUC luminescence: 1.09
Time after treatment 30 h
  PER2::LUC luminescence: 0.875

## O=C(O)CF
Time after treatment 24 h
  PER2::LUC luminescence: 1.08
Time after treatment 30 h
  PER2::LUC luminescence: 1.08

## CN(C(=O)Cc1ccc(Cl)c(Cl)c1)[C@H](CN1CCCC1)c1cccc(N=C=S)c1
Time after treatment 24 h
  PER2::LUC luminescence: 0.676
Time after treatment 30 h
  PER2::LUC luminescence: 0.687

## COC1=CC(=O)O[C@@H](/C=C/c2ccc3c(c2)OCO3)C1
Time after treatment 24 h
  PER2::LUC luminescence: 0.149
Time after treatment 30 h
  PER2::LUC luminescence: 0.152

## CCN(CC)C(=O)NC1CC2c3cccc4[nH]cc(c34)CC2N(C)C1 (configuration not stated)
Time after treatment 24 h
  PER2::LUC luminescence: 0.846
Time after treatment 30 h
  PER2::LUC luminescence: 0.986

## C[C@@H]1OC(=O)[C@H]2C[C@H]3CCCC[C@@H]3[C@@H](/C=C/[C@H]3CCC[C@H](C)N3C)[C@@H]12
Time after treatment 24 h
  PER2::LUC luminescence: 0.807
Time after treatment 30 h
  PER2::LUC luminescence: 0.884

## NC(=O)CI
Time after treatment 24 h
  PER2::LUC luminescence: 1.59
Time after treatment 30 h
  PER2::LUC luminescence: 1.31

## CC(C)CC(NC(=O)C(Cc1ccccc1)NC(=O)CNC(=O)C(C)NC(=O)C(N)Cc1ccc(O)cc1)C(=O)O (configuration not stated)
Time after treatment 24 h
  PER2::LUC luminescence: 1.03
Time after treatment 30 h
  PER2::LUC luminescence: 0.904

## NCCc1ccccc1
Time after treatment 24 h
  PER2::LUC luminescence: 1.03
Time after treatment 30 h
  PER2::LUC luminescence: 1.04

## COC(N)=O
Time after treatment 24 h
  PER2::LUC luminescence: 1.07
Time after treatment 30 h
  PER2::LUC luminescence: 1.01

## CC1(C)C(=O)N(c2ccc(C#N)c(C(F)(F)F)c2)C(=S)N1c1ccc(C(N)=O)c(F)c1
Time after treatment 24 h
  PER2::LUC luminescence: 1.06
Time after treatment 30 h
  PER2::LUC luminescence: 1.11

## NCCc1ccccn1
Time after treatment 24 h
  PER2::LUC luminescence: 0.99
Time after treatment 30 h
  PER2::LUC luminescence: 1.45

## CCCN1C[C@H](C)N([C@H](c2ccc(C(=O)N(CC)CC)cc2)c2cccc(OC)c2)C[C@H]1C
Time after treatment 24 h
  PER2::LUC luminescence: 0.894
Time after treatment 30 h
  PER2::LUC luminescence: 0.899

## Cn1cnc(CCN)c1
Time after treatment 24 h
  PER2::LUC luminescence: 0.826
Time after treatment 30 h
  PER2::LUC luminescence: 0.66

## COC1=CC(=O)O[C@@H](CCc2ccc3c(c2)OCO3)C1
Time after treatment 24 h
  PER2::LUC luminescence: 0.859
Time after treatment 30 h
  PER2::LUC luminescence: 0.763

## Cc1o[nH]c(=O)c1CC(N)C(=O)O (racemic)
Time after treatment 24 h
  PER2::LUC luminescence: 0.875
Time after treatment 30 h
  PER2::LUC luminescence: 0.984

## N=C(N)NCCCCCCCCCCNC(=N)N
Time after treatment 24 h
  PER2::LUC luminescence: 0.972
Time after treatment 30 h
  PER2::LUC luminescence: 0.965

## CC(=O)OC12CC(C)C3(O)C4C=C(C)C(=O)[C@@]4(O)CC(CO)=C[C@H]3C1C2(C)C (some centres not stated)
Time after treatment 24 h
  PER2::LUC luminescence: 1.15
Time after treatment 30 h
  PER2::LUC luminescence: 0.967

## COC1=CC(=O)O[C@@H](/C=C/c2ccccc2)C1
Time after treatment 24 h
  PER2::LUC luminescence: 1.28
Time after treatment 30 h
  PER2::LUC luminescence: 1.35

## C=CCN1CC[C@@]2(C)c3cc(O)ccc3C[C@@H]1C2C (single isomer, unassigned; (+))
Time after treatment 24 h
  PER2::LUC luminescence: 0.969
Time after treatment 30 h
  PER2::LUC luminescence: 0.939
